The whole screen tested about 44,000 compounds, of which fewer than 10 were called active. Calls follow the shape of the dose curve; as a rule, active = well fitted activation curve with a large enough effect; inconclusive = small, poorly fitted or top-dose-only effect, or another doubt; inactive = no such curve, though single readings can be large or run the other way. These entries were drawn from the full list.
What follows are compounds tested against Beta-2 adrenergic receptor (Homo sapiens) (UniProt P07550) (assay: qHTS assay of beta-arrestin-biased ligands of beta2-adrenergic receptor: NCGC Sytravon Library Screen). Conditions: HTLA Tango cells, beta-arrestin recruitment, luciferase luminescence, 18 h; series mostly up to 46.1 µM.
Description: The concept of biased agonism is an emerging concept of molecular pharmacology which proposes that seven transmembrane receptors (7TMRs) or G protein-coupled receptors (GPCRs), exist in multiple signaling conformations and complexes and that ligands (either agonists or antagonists) can induce signaling biased responses for distinct signal transduction cascades. […] Furthermore, accumulating evidence over the last decade has drawn attention to a novel function of beta-arrestins as signal transducers that scaffold various signaling molecules upon activation of 7TMRs. […] This beta-arrestin-biased signaling presumably leads to distinct physiological outcomes from those by G protein activation. Additionally, the active receptor conformations which prefer on this beta-arrestin signaling are likely different from those activating G protein signaling. […] The goal of this screening project will be to discover and optimize novel beta-arrestin-biased ligands for beta2-AR signaling. A luminescent cell-based assay for beta2-AR-mediated agonism, known as the Tango assay, has been validated in which ligand binding of a recombinant beta2-AR and subsequent recruitment of a recombinant beta-arrestin lead to the release of the transcriptional activator tTA, which upregulates transcription of a tTA-responsive luciferase gene. […] Compounds from the NCGC Sytravon Library collection were screened as a concentration-titration series that ranged from 46 microM to 0.6 nM. NIH Molecular Libraries Probe Production Network [MLPCN] NIH Chemical Genomics Center [NCGC] MLPCN Grant: Fast-track/HHSN271700800025C PI: Bryan Roth and Bob Lefkowitz
Tango cells were dispensed into white, solid, tissue-culture-treated 1536-well plates at 1500 cells/well in DMEM, containing 1% fetal bovine serum (FBS). Then, 23 nL of compounds or DMSO were delivered to each well using a pin tool. Plates were incubated at 37 degrees C, 5% CO2 for 18 hr. Then 2.5 uL luminescent substrate mix (in-house prepared: 150 mM Tris-Cl, pH 7.6, 3 mM MgCl2, 1% Triton X-100, 5 mM DTT, 0.5 mM CoA, 0.15 mM ATP, 0.44 mM D-luciferin, final concentrations) was added to each well. Plates were then incubated for 15 minutes at room temperature, and subsequently measured on a ViewLux plate reader for luminescent signal using a clear filter with a 10 second exposure and 2x binning. The %Activity was determined from the corrected luminescence values. […] Concentration-response curves were fitted to the signals arising from the resulting luminescence. The concentration-effect curves were then classified based on curve quality (r2), response magnitude and degree of measured activity, and compounds were subsequently categorized based on their curve class.

Chain of Beta-2 adrenergic receptor (Homo sapiens) (P07550 whole entry, looked up): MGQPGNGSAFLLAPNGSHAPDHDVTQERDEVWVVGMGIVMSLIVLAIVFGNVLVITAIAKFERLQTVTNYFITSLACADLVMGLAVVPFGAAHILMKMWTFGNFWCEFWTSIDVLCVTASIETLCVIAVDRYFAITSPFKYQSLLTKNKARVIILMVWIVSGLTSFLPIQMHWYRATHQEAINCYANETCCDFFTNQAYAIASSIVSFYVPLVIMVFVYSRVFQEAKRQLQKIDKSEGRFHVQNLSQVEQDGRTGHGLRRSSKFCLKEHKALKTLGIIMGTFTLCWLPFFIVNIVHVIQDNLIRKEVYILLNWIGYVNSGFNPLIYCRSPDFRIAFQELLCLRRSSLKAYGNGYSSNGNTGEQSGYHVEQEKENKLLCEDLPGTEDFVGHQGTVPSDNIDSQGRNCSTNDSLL

outcome, inactive:
OCc1cnc(SCc2ccc(F)cc2)n1Cc1ccc(F)cc1
CCOc1cc2[nH]c(=O)n(Cc3ccc(C(=O)NCCN(CC)CC)cc3)c(=O)c2cc1OCC
COc1ccc(Nc2ncc3c(n2)CCN(C(=O)OC(C)(C)C)C3)cc1
CCOC(=O)CNC(=O)c1cc2c(=O)n3cccc(C)c3nc2s1
COC(=O)c1ccc(NC(=O)CCc2c(C)nn(-c3ccc(N4CCCC4)nn3)c2C)cc1
CC(=O)N1CCCc2cc(S(=O)(=O)N3CCC(C(=O)NCc4ccc(C)cc4)CC3)ccc21
O=C1CC(c2ccc(F)cc2F)c2cc3c(cc2N1)OCO3 (stereo not drawn)
COc1cccc(NC(=O)CSc2cc(=O)n(C)c3ccc(Cl)cc23)c1
CC(=O)c1cccc(NC(=O)c2nc(-c3ccccc3)n(-c3cccc(C)c3)n2)c1
O=C(Nc1ccc2nc(SCC(=O)N3CCCc4ccccc43)sc2c1)c1ccc(Cl)cc1
COc1ccc(NC(=O)c2cc3cc(C)ccc3n2C)cc1
CCc1ccc(NC(=O)CN2CCSc3ccc(S(=O)(=O)N4CCCC4)cc32)cc1
O=c1cc2nc(-c3ccccc3)nc(SCCOc3ccc(Cl)cc3)n2[nH]1
CCc1ccc(Sc2cc(C(=O)NCCCOC(C)C)c3ccccc3n2)cc1
Cn1c(=O)c2c(nc(NCCc3ccccc3)n2Cc2ccccc2Br)n(C)c1=O
O=C(CSc1ncc(S(=O)(=O)c2ccc(Br)cc2)c(=O)[nH]1)Nc1ccc2c(c1)OCCO2
CCN1CCN(c2cc(C)c3cc(NC(=O)c4cc(Cl)ccc4OC)ccc3n2)CC1
Cc1cccc(-n2c(=O)c3c(c4cc(C)ccc4n3C)n(CC(=O)Nc3ccccc3Cl)c2=O)c1
CCc1ccccc1NC(=O)CSc1nc(C)c(C(=O)Nc2ccccc2)c(-c2ccc(Cl)cc2)c1C#N
O=C(NCc1ccccc1Cl)C1=Cc2cc(Br)ccc2OC1
COC(=O)C1=C(c2ccccc2)c2ccccc2S(=O)(=O)N1CC(=O)Nc1ccccc1C(F)(F)F
Cc1ccc2cccc(NC(=O)c3cccc4ccccc34)c2n1
CC(C)OCCCn1c(SCC(=O)c2ccccc2)nc2c(sc3ccccc32)c1=O
CCC(C)Nc1oc(-c2ccc(COc3ccc(Cl)cc3)o2)nc1C#N (stereo not drawn)
Cc1ccc(NC(=O)c2nc(S(=O)(=O)Cc3cccc(C)c3)ncc2Cl)cc1
COc1ccc(C2C(=O)N(C3CCCCCC3)CC(=O)N2CCc2ccc(Cl)cc2)cc1OC (stereo not drawn)
CCOC(=O)c1cnc2c(C)cc(Cl)cc2c1NCCc1ccc(OC)c(OC)c1
Cc1cccc(CC(=O)Nc2cccc(-c3cn4cccnc4n3)c2)c1
Cc1cc(C)cc(NC(c2nnc(-c3cccc(F)c3)o2)c2ccc(F)cc2Cl)c1 (stereo not drawn)
Cn1nnnc1SCCCNCc1cccc(OCc2ccc(Cl)cc2)c1
COCCn1c(CCC(=O)Nc2cc(C)ccc2C)nc2cccnc21
O=C(CSc1oc(-c2ccccc2)nc1S(=O)(=O)c1ccc(Br)cc1)NC1CCCCC1
COc1ccccc1CNC(=O)CCCCn1c(=O)c2ccccc2n(CC(=O)Nc2cc(Cl)ccc2C)c1=O
COc1cccc(CNC(=O)Cc2csc3nc(-c4ccccc4)cn23)c1
Cn1c(COc2ccccc2C(C)(C)C)nc2ccccc21
Cc1ccc(CNC(=O)CSc2c(C)cnc3c2c(=O)n(C)c(=O)n3C)cc1
Cc1ccc(CN2CCC(CNC(=O)c3cnn(-c4ccc(C)cc4)c3C3CCN(C(=O)OC(C)(C)C)CC3)CC2)cc1
CSc1nc(=O)c2c(n1C)NC(=O)CC2c1ccccc1OC(C)C (stereo not drawn)
COc1ccc(-c2c(C)c3ccc(O)c(CN4CCCC4)c3oc2=O)cc1OC
COc1ccccc1NC(=O)c1oc2ccccc2c1NC(=O)COc1ccccc1OC
CC(=O)N1CCc2cc(S(=O)(=O)NC(Cc3ccccc3)C(=O)NCc3ccc(C)cc3)ccc21 (stereo not drawn)
O=C1Cc2cc(S(=O)(=O)Nc3ccc(OC(F)(F)F)cc3)cc3c2N1CCC3
CC1CCCN(c2nc3c(S(=O)(=O)c4ccc(C(C)C)cc4)nnn3c3ccsc23)C1 (stereo not drawn)
Cc1ccc(CSc2nc3ccsc3c(=O)n2CCC(C)C)cc1
CCOc1ccccc1CNC(=O)C1CCCN(S(=O)(=O)c2ccc3c(ccn3C)c2)C1 (stereo not drawn)
Cc1ccc2c(=O)cc(C(=O)Nc3sc4c(c3C(=O)NCc3cccnc3)CCCC4)oc2c1
COc1ccc(C(=O)Nc2ccc3nc(N4CCCCC4)cc(C)c3c2)cc1OC
COC(=O)CC1Oc2ccccc2-n2cc(-c3ccccc3)nc21 (stereo not drawn)
CCOC(=O)c1cc(-c2ccc(OC)c(S(=O)(=O)Nc3ccc(OC)cc3OC)c2)on1
Cc1cccc(NC(=O)c2ccc3nc(C(C)C)oc3c2)c1C
COc1ccc(Cl)cc1-n1c(CCC(=O)O)ccc1-c1ccc(C)cc1
O=C(Nc1ccccc1F)C(c1ccccc1)N1Cc2ccccc2C1=O (stereo not drawn)
Cc1ccc(-c2cc(N)n(Cc3cccc(Cl)c3)n2)cc1
Cc1nc(SCC(=O)N2CCN(c3ccccc3)CC2)[nH]c(=O)c1C
Cc1ccc(C)c(N2CCN(C(=O)C3CCC(CNS(=O)(=O)c4cccs4)CC3)CC2)c1 (stereo not drawn)
CCOc1ccc(CNCCSc2nnnn2C)cc1
NS(=O)(=O)c1ccc(NC(=O)C(=O)Nc2ccc3nc4n(c(=O)c3c2)CCCCC4)cc1
CCc1ccc(-n2nnc(-c3nc(-c4ccccc4)no3)c2C)cc1
COc1cccc(CNc2nccn(-c3ccc(OC)c(OC)c3)c2=O)c1
COc1ccc(NC(=O)CSc2nc3ccccc3[nH]2)cc1
CC(C)c1ccc(NC(=O)C2CCN(c3nc(-c4ccc(C(C)C)cc4)no3)CC2)cc1
CCOc1cccc2cc(-c3cn4c(n3)sc3cc(C)ccc34)c(=O)oc12
CCc1cc2c(cc3c(=O)n(CC(=O)NCc4cccc(Cl)c4)nc(CC)n32)s1
